Wnt act = Wnt/beta-catenin pathway activators, primary screen, cell-based, plate reader, single point; hit rate 1.2% among 300,000; AID 743398, 2014; activation, % at 9.35 µM; Wnt/beta-catenin reporter cell assay, activator; in the data active = activation above about 30%, passing the limit was not always enough;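 also: 0% = neutral control wells and 100% = positive control wells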
PAX8 inh HTS = inhibitors of PAX8-driven TPO luciferase reporter, primary screen, RMG-I cells, single concentration. SteadyGlo, 24 h. inhibition, % at 12.6 µM. hit rate 1.2% among 360,000. AID 652154, 2013;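 active = mean replicate inhibition at least 60% with every replicate also reaching 60%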;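 also: luciferase light reporting Pax8 driven TPO promoter activity; plate controls were median of neutral control wells for no effect and mitoxantrone controls for full effect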
esBAF inh = Bmi1 luciferase reporter increase in mESCs, primary screen, esBAF inhibitor project, mouse ES cells, Bmi1 luciferase knock-in, single point; 24 h; 100% = twice the neutral-well signal; reporter increase, % at 12.5 µM; hit rate 2% among 350,000; AID 602393, 2012; in the data active = activation above about 40%;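 also: 0% = median of the plate's neutral control wells and 100% = double that signal; a rise in the Bmi1 reporter signal indicates esBAF inhibition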
EWS-Fli block = EWS/Fli-driven NR0B1 reporter inhibitors, primary screen, A673 cells, NR0B1 luciferase, luminescence, MLPCN library. viability-normalised. inhibition, % at 12.6 µM. hit rate 0.67% among 350,000;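 active = mean inhibition of at least 50% after viability correction, with every replicate also passing that limit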;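 also: firefly luciferase signal divided by Alamar Blue viability fluorescence both relative to DMSO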
MITF act = activators of MITF-driven TRPM1 promoter reporter, primary screen, cell-based, SK-MEL-5, luciferase, single point. hit rate 0.75% among 300,000. SK-MEL-5 TRPM1-promoter luciferase, 24 h; % of positive control, neutral wells = 0. activation, % at 12.5 µM. AID 588334, 2011;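 active = mean activation of at least 80% with every replicate also reaching 80%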;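 also: 0% = neutral control wells and 100% = parthenolide positive control wells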
MITF TRPM1 inh = inhibitors of MITF-dependent TRPM1 promoter reporter, primary screen, cell-based, SK-MEL-5, single point, luciferase | hit rate 0.83% among 330,000 | SK-MEL-5 TRPM1 promoter luciferase, 24 h | inhibition, % at 12.5 µM;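 active = mean inhibition across replicates of 60% or more, whatever share of single replicates reaches that level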
* hit, by the source's call; ? = inconclusive; nt = not tested or not shown. Sampled rows, rich in hits. Any-hit rate of the full collection: about 4%.

SMILES | Wnt act | PAX8 inh HTS | esBAF inh | EWS-Fli block | MITF act | MITF TRPM1 inh
COc1ccc(OC)c2c1C(=O)C(Cl)=C(Cl)C2=O | -13 | 100* | nt | 45 | nt | 88*
COCC(=O)Nc1ccc2c(c1)[C@H]1C[C@H](CC(=O)N3CCc4ccccc4C3)O[C@@H](CO)[C@H]1O2 | nt | nt | 5 | -7 | nt | nt
O=C(Nc1ccc2nc3n(c(=O)c2c1)CCCCC3)c1c(F)ccc([N+](=O)[O-])c1F | -1 | 72* | -85 | nt | -96 | 97*
O=C(Nc1ccccc1F)Nc1ccc([N+](=O)[O-])cc1Cl | 43* | -98 | nt | -52 | 67 | -62
CC(=O)c1ccc(-c2cnc3c(NC=O)cc(-c4ccc(N5CCN(C)CC5)cc4)cn23)cc1 | -3 | -38 | 5 | -49 | nt | nt
COCC#Cc1ccc2c(c1)O[C@H](CN(C)C(=O)CC1CC1)[C@H](C)CN([C@@H](C)CO)S2(=O)=O | nt | nt | -8 | 12 | nt | nt
OCc1ccc(O)c2ncccc12 | nt | nt | 0 | nt | -59 | ?
CCC1(C)N=C(c2ccc3c(c2)OCO3)CC(c2ccccc2O)N1 (stereo not drawn) | 14 | nt | 46* | -48 | 40 | -37
O=C(Nc1ccc(SC(F)F)cc1)c1ccc2c(=O)n3c(nc2c1)CCC3 | 20 | -113 | 87* | -37 | 42 | -45
Cc1ccccc1Cn1ccc(=NCc2ccccc2)cc1 | -7 | 85* | nt | 13 | nt | nt
Cc1cc(Oc2ccccc2)nc(-c2ccccc2)n1 | nt | nt | 5 | nt | 12 | -15
COc1ccc(CNC(=O)COc2ccc(C(=O)c3ccc(F)cc3)cc2)cc1 | -3 | 9 | nt | 14 | -3 | 2
COC(=O)c1c(NC(=O)c2nc3ccccc3s2)sc2c1CC(C)(C)NC2(C)C | 5 | -3 | 4 | -20 | -77 | 77*
CCC(NC(=O)c1cc(COc2ccc(OC)cc2Cl)on1)c1ccncc1 (stereo not drawn) | 19 | nt | 47* | -48 | 50 | -45
NNC(=O)COc1ccc(-c2nccc(-c3ccc(F)cc3)n2)cc1 | 2 | -25 | -63 | 43 | 2 | -1
CCc1ccc(C2=NN(S(C)(=O)=O)C(c3cccs3)C2)cc1 (stereo not drawn) | 44* | -82 | 32 | nt | nt | -22
CC(C)(C)c1cc(NCCCn2ccnc2)n2ncc(-c3ccccc3)c2n1 | 53* | -146 | nt | -58 | nt | -119
CCOC(=O)c1ccc2c(c1)nc(-c1ccccn1)n2CC | 26 | -98 | 73* | -21 | 64 | -58
COc1ccc(-c2csc(-c3ccc(C(=O)O)cc3)n2)cc1 | -5 | -118 | nt | -40 | 62 | -60
CN(CCC1CCCCO1)C(=O)CCc1nnc(C2CCCCC2)o1 (stereo not drawn) | 21 | -47 | 55* | -38 | 38 | -30
CN(C)CC(=O)Nc1ccc2c(c1)[C@H]1C[C@@H](CC(=O)N3CCc4ccccc4C3)O[C@H](CO)[C@H]1O2 | nt | 1 | -3 | -2 | nt | nt
COc1ccc(-c2noc(CN(C)C3CCOCC3)n2)cc1 | 0 | -35 | nt | -22 | 16 | -12
CCOC(=O)c1ccc(NC(=O)c2cnccn2)cc1 | 28 | nt | -11 | nt | 119* | -120
O=[N+]([O-])c1ccccc1N/N=C/c1cc2ccccc2nc1Cl | nt | nt | 30 | nt | 29 | -31
CN1CCN(C(=O)C[C@@H]2CC[C@@H]3[C@H](COC[C@H](O)CN3C(=O)Nc3ccc(F)cc3)O2)CC1 | nt | -14 | 0 | -6 | nt | nt
O=C(C[C@@H]1C[C@H]2c3cc(NC(=O)Cc4ccncc4)ccc3O[C@H]2[C@@H](CO)O1)NCc1ccc2c(c1)OCO2 | nt | 9 | -5 | 7 | nt | nt
CCOc1ccc(OCCC(=O)N(CCC2=CCCCC2)c2c(N)n(Cc3ccccc3)c(=O)[nH]c2=O)cc1 | -4 | -1 | -4 | 6 | -9 | 8
COc1ccc(-c2nc(SC)n(S(=O)(=O)c3ccccc3)n2)cc1 | nt | nt | 53* | nt | 56 | -50
C[C@H](NC(=O)C[C@H]1C[C@H]2c3cc(NC(=O)Cc4ccncc4)ccc3O[C@H]2[C@@H](CO)O1)c1ccccc1 | nt | -15 | -3 | 13 | nt | nt
CC(C)C[C@@H]1NC(=O)[C@@H]2C[C@H](C(=O)NCc3ccc(F)cc3)[C@H](c3ccc(O)cc3)N2C1=O | nt | 2 | nt | 1 | nt | nt

Compound activity (PubChem BioAssay)
